Assay results reported in PubChem BioAssay (Tox21).
Results filed as inconclusive are left out. The source made the active and inactive calls. Unless noted, the call rests on the fitted dose curve; in most records, active means well fitted curve in the direction sought with a large enough effect in the repeat runs; inconclusive means weak or mixed curves; inactive means no such curve, though single readings can be large; an effect the other way counts as inactive or inconclusive.

Tests used:
[1] = qHTS assay to identify small molecule agonists of the androgen receptor (AR) signaling pathway in the presence of an antagonist - cell viability counter screen (AID 1259379);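 further: MDA-kb2 human breast cancer cells carrying an MMTV luciferase reporter; series mostly up to about 92 µM; nearly all actives have a fitted effect of over 25% in size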
Outline: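 Each compound was tested at 15 concentrations on MDA-kb2 cells in the presence of 3.0uM nilutamide. Viability was measured by CellTiter-Fluor fluorescence after a 16 hr incubation at 37C in a CO2-free atmosphere.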

[2] = qHTS assay to identify small molecule agonists of the estrogen receptor beta (ER-beta) signaling pathway - cell viability counter screen (AID 1259380); further: nearly all actives have a fitted effect of over 30% in size
Outline: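 Compounds dissolved in DMSO were pin-transferred onto ER-beta-UAS-bla HEK293T cells that had settled 6 hr, and exposure ran 16 hr at 37C. Following the reporter read, CellTiter-Glo luminescence after 30 min at room temperature indicated cytotoxicity.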

[3] = target: Androgen receptor (Homo sapiens) (UniProt P10275); assay: qHTS assay to identify small molecule agonists of the androgen receptor (AR) signaling pathway in the presence of an antagonist (AID 1259381; calls by dose curve; further: nearly all actives have a fitted effect of over 15% in size)
Androgen receptor (Homo sapiens), sequence (P10275 whole entry, looked up): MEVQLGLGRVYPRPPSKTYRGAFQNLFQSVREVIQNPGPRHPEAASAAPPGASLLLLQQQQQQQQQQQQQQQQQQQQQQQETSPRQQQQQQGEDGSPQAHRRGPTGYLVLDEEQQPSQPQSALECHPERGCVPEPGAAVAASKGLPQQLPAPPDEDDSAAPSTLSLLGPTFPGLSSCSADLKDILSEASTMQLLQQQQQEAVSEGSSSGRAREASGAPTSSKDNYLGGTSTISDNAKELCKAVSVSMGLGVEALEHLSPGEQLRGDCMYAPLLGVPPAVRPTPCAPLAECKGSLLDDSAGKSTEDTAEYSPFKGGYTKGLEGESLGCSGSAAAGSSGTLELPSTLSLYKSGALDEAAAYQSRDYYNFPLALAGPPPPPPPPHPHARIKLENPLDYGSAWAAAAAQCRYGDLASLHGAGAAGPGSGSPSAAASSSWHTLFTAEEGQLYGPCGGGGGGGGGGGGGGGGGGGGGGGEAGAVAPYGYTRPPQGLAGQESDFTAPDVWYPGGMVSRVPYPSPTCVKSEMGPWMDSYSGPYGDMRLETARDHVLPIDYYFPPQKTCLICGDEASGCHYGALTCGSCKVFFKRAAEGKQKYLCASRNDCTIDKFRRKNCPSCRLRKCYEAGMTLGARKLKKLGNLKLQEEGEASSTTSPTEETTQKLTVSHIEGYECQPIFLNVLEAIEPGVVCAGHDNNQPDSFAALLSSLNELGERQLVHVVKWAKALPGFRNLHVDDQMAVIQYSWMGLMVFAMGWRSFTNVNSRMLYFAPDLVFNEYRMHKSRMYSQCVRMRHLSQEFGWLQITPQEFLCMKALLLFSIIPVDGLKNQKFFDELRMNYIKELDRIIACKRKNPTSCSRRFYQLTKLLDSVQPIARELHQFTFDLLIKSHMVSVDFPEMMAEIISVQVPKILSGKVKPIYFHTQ
Outline: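 Plated MDA-kb2 cells (3,000/well) were pre-incubated 5hr, given nilutamide (3.0uM final) or buffer, then dosed with compounds in DMSO at 15 concentrations. Luciferase activity was quantified by luminescence after 16hr at 37C.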

[4] = qHTS assay to identify small molecule antagonists of the estrogen receptor beta (ER-beta) signaling pathway - cell viability counter screen (AID 1259382);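 further: HEK293T cells carrying ER-beta-UAS-bla reporter stimulated with estradiol; series mostly up to about 92 µM; nearly all actives have a fitted effect of over 55% in size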
Outline: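 CellTiter-Glo ATP luminescence measured after the LiveBLAzer read in the same wells; ER-beta-UAS-bla HEK293T cells, 16 hr compound treatment with 1nM 17-beta-estradiol agonist at 37C, 5% CO2.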

[5] = target: Estrogen receptor (Homo sapiens) (UniProt P03372); assay: qHTS assay to identify small molecule agonists of the estrogen receptor alpha (ER-alpha) signaling pathway in the presence of an antagonist (AID 1259383; calls by dose curve; further: top concentration of the series differs between compounds; nearly all actives have a fitted effect of over 15% in size)
Estrogen receptor (Homo sapiens), sequence (P03372 whole entry, looked up): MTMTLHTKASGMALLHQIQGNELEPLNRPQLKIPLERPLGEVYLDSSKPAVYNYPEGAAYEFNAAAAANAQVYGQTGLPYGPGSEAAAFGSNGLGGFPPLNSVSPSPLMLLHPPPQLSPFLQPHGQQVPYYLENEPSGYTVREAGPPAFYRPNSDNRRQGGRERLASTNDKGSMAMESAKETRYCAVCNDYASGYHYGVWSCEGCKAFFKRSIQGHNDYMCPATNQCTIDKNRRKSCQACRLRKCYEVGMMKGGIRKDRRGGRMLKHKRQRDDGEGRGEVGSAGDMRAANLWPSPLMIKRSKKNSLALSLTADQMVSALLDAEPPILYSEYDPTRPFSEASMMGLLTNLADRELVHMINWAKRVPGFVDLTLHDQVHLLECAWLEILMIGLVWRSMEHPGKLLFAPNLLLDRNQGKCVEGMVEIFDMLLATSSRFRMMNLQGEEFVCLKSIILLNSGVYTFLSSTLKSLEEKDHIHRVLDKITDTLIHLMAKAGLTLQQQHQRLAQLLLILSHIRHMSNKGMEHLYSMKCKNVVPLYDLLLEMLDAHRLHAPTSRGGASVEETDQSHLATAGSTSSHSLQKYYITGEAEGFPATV
Outline: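 Luminescent ERE-luciferase reporter, VM7Luc4E2 cells (endogenous ER-alpha); 10.0nM ICI-182,780 final; 15-point compound titration; 22hr at 37C; ONE-Glo, 30min RT.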

[6] = qHTS assay to identify small molecule agonists or antagonists of the thyroid stimulating hormone receptor (TSHR) signaling pathway - wild type cell line counter screen (AID 1259384; calls by dose curve)
Outline: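 Wild-type Hek293 cells, 800/well, 18 h at 37C, then compound with Ro20-1724 for 30 min RT. cAMP by HTRF (cAMP-d2/anti-cAMP cryptate), 1 h RT, fluorescence read. 15 concentrations, triplicates.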

[7] = target: Thyrotropin receptor (Homo sapiens) (UniProt P16473); assay: qHTS assay to identify small molecule antagonists of the thyroid stimulating hormone receptor (TSHR) signaling pathway (AID 1259385; calls by dose curve; further: nearly all actives have a fitted effect of over 20% in size)
Thyrotropin receptor (Homo sapiens), sequence (P16473 whole entry, looked up): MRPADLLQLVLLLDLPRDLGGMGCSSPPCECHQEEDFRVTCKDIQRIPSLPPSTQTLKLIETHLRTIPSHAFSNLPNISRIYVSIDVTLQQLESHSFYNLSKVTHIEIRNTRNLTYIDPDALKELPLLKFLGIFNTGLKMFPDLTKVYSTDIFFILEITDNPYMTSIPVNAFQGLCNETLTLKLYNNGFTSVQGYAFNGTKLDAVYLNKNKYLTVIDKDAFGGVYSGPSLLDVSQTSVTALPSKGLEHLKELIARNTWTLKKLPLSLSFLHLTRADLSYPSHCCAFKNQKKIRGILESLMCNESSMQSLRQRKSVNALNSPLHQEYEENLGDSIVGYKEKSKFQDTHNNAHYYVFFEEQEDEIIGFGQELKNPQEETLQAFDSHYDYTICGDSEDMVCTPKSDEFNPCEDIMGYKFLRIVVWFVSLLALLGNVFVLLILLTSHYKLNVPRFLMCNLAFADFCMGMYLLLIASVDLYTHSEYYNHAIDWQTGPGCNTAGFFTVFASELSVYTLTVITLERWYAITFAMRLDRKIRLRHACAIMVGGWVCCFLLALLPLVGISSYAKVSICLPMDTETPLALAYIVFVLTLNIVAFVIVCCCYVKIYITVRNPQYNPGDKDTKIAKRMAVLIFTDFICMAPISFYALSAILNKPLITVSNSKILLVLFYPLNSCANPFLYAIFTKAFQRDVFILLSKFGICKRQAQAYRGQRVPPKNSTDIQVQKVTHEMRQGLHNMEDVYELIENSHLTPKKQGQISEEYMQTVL
Outline: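 TSHR-HEK293 cells (800/well) plated 18 h, then compounds with Ro20-1724 and TSH at 1.5 ng/mL final, 30 min at room temperature. cAMP quantified by HTRF (cAMP-d2/anti-cAMP-cryptate, 1 h); 15 concentrations in triplicate.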

[8] = target: Progesterone receptor (Homo sapiens) (UniProt P06401); assay: qHTS assay to identify small molecule agonists of the progesterone receptor (PR) signaling pathway (AID 1346784; calls by dose curve; further: nearly all actives have a fitted effect of over 30% in size)
Progesterone receptor (Homo sapiens), sequence (P06401 whole entry, looked up): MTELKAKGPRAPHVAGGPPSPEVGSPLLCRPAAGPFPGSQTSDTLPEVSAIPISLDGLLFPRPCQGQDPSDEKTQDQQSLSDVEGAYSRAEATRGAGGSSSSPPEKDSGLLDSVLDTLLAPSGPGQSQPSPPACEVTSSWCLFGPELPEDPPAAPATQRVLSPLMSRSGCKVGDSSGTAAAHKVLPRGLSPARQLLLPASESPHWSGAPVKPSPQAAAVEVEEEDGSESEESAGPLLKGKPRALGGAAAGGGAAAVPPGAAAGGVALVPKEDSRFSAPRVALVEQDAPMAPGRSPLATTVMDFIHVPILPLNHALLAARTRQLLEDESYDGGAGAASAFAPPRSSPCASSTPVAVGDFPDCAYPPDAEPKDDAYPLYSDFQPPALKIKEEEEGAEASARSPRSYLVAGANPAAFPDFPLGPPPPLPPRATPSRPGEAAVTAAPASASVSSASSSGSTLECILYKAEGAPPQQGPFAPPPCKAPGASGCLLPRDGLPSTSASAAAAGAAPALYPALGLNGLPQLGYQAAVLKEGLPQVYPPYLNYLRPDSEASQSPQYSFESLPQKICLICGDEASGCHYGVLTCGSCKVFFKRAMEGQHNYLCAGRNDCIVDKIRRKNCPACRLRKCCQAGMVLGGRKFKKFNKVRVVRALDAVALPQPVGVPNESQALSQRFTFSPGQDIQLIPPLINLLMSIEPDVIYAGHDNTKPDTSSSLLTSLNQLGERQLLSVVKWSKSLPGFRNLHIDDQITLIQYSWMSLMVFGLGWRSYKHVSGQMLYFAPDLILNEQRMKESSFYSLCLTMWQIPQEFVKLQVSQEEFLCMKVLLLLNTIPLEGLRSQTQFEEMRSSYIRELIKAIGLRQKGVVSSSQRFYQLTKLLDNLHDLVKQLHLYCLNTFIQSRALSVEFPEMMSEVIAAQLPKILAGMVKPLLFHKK
Outline: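 Agonist mode, quantitative HTS format in a HEK 293T line expressing a UAS-controlled beta-lactamase reporter; 16 hr compound exposure at 37C in 2% charcoal-stripped FBS, then LiveBLAzer B/G FRET fluorescence.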

[9] = target: Progesterone receptor (Homo sapiens) (UniProt P06401); assay: qHTS assay to identify small molecule antagonists of the progesterone receptor (PR) signaling pathway (AID 1346795; active means well fitted inhibition curve with a large enough effect in the signal ratio in the repeat runs, not every such curve was filed as active; the % refers to the signal ratio)
Outline: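 HEK293T PR-UAS-bla reporter cells in charcoal-stripped serum (2%) received compound after a 6 hr settling period, followed by R5020 agonist at 1 nM final; 16 hr incubation preceded the FRET substrate step and fluorescence measurement.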

[10] = qHTS assay to identify small molecule antagonists of the progesterone receptor (PR) signaling pathway - cell viability counter screen (AID 1346798); further: series mostly up to about 92 µM; nearly all actives have a fitted effect of over 50% in size
Outline: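 Same-well multiplex: after 16 hr at 37C with compound and R5020 stimulation, HEK293T cells carrying a UAS-bla reporter received LiveBLAzer substrate (2 hr RT), then CellTiter-Glo (30 min RT) for luminescent viability.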

[11] = qHTS assay to identify small molecule agonists of the progesterone receptor (PR) signaling pathway - cell viability counter screen (AID 1346799; calls by dose curve; further: nearly all actives have a fitted effect of over 45% in size)
Outline: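 Counter screen for cytotoxicity: compound-treated PR-UAS-bla HEK293T cells (16 hr, 37C, 5% CO2) were assayed with CellTiter-Glo, luminescence measured after 30 min at room temperature.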

[12] = qHTS assay to identify small molecule antagonists of the TGF-beta/Smad signaling pathway - cell viability counter screen (AID 1346824); further: nearly all actives have a fitted effect of over 50% in size
Outline: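 SBE-bla HEK 293T cells, incubated overnight, then compound plus 0.25 ng/mL TGF-beta1 (stock added) for 5 hr at 37 C. Viability was read in the same wells by CellTiter-Glo luminescence after 30 min at room temperature.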

[13] = qHTS assay to identify small molecule agonists of the TGF-beta/Smad signaling pathway - cell viability counter screen (AID 1346829); further: top concentration of the series differs between compounds; nearly all actives have a fitted effect of over 45% in size
Outline: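 Cytotoxicity counter screen: CellTiter-Glo luminescence (30 min, room temperature) measured in the SBE-bla HEK 293T reporter wells after 5 hr compound treatment at 37 C and the 2 hr substrate step.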

[14] = qHTS assay to identify small molecule agonists of the TGF-beta/Smad signaling pathway (AID 1346859; active means well fitted activation curve with a large enough effect in the signal ratio in the repeat runs, not every such curve was filed as active; the % refers to the signal ratio; further: series mostly up to about 77 µM)
Outline: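 Smad-responsive beta-lactamase reporter cells (HEK 293T) received compounds from DMSO stocks after overnight attachment, were incubated 5 hr, then treated 2 hr with FRET substrate before dual-emission fluorescence measurement (405 nm excitation).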

[15] = target: Thyrotropin-releasing hormone receptor (Homo sapiens) (UniProt P34981); assay: qHTS assay to identify small molecule antagonists of the thyrotropin-releasing hormone receptor (TRHR) signaling pathway (AID 1346877; active means well fitted inhibition curve with a large enough effect in the repeat runs, not every such curve was filed as active; further: series mostly up to about 51 µM)
Thyrotropin-releasing hormone receptor (Homo sapiens), sequence (P34981 whole entry, looked up): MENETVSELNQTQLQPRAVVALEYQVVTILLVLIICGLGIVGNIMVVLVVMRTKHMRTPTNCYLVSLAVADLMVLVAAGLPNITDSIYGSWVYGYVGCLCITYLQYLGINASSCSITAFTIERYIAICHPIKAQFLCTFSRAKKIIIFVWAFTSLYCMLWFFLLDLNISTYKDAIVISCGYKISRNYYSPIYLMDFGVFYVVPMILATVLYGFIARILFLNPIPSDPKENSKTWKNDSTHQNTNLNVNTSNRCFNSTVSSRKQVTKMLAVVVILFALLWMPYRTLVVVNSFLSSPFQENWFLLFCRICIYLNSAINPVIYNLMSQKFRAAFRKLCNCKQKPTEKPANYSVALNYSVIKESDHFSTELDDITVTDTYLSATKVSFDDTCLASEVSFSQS
Outline: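 Calcium signal in dye-loaded TRHR/HEK293 cells; compounds added 5 min before TRH (1 nM final); fluorescence monitored 3 min at 1 s steps.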

[16] = target: Thyrotropin-releasing hormone receptor (Homo sapiens) (UniProt P34981); assay: qHTS assay to identify small molecule agonists of the thyrotropin-releasing hormone receptor (TRHR) signaling pathway (AID 1346891; calls by dose curve;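 further: HEK293 cells expressing TRHR with calcium dye readout; series mostly up to about 58 µM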)
Outline: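 Agonist-mode calcium mobilisation screen: TRHR-transfected HEK293 cells cultured overnight (18 h), dye-loaded for 2 h at 37 °C, exposed to compounds, and monitored by fluorescence for 3 min.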

[17] = qHTS assay to identify small molecule agonists of the estrogen receptor alpha (ER-alpha) signaling pathway in the presence of an antagonist - cell viability counter screen (AID 1259386);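 further: series mostly up to about 92 µM; cells exposed to compounds for 22 h at 37 °C before the viability read; nearly all actives have a fitted effect of over 30% in size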
Outline: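 Using estrogen-depleted VM7Luc4E2 cells, the 15-concentration compound series was applied together with 10.0nM ICI-182,780 and incubated 22hr at 37C/5% CO2. Cell viability was then scored by CellTiter-Fluor.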

[18] = target: Estrogen receptor beta (Homo sapiens) (UniProt Q92731); assay: qHTS assay to identify small molecule agonists of the estrogen receptor beta (ER-beta) signaling pathway (AID 1259377; active means well fitted activation curve with a large enough effect in the signal ratio in the repeat runs, not every such curve was filed as active; the % refers to the signal ratio)
Estrogen receptor beta (Homo sapiens), sequence (Q92731 whole entry, looked up): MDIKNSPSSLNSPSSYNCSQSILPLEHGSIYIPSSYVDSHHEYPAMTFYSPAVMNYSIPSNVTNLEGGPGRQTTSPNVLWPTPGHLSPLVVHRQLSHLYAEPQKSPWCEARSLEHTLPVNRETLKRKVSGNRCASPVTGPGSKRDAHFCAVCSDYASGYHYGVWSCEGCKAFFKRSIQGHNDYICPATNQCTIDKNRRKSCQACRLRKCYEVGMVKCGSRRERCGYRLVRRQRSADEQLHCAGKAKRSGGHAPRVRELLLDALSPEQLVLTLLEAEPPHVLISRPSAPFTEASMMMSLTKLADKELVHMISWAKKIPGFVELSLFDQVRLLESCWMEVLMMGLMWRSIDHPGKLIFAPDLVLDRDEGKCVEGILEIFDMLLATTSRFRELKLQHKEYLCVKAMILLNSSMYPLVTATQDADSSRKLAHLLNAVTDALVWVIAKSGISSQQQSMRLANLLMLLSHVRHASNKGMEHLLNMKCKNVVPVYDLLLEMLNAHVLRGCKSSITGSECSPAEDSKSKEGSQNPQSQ
Outline: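 A UAS-controlled beta-lactamase reporter in ER-beta-UAS-bla HEK293T cells reports receptor activation. Compounds act for 16 hr at 37C in 2% charcoal-stripped serum, and a FRET substrate is read by fluorescence after 2 hours.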

Measured: Potency

O=C(O)c1ccc(=O)[nH]c1
inactive: [1] | [2] | [3] | [4] | [5] | [6] | [7] | [8] | [9] | [10] | [11] | [12] | [13] | [14] | [15] | [16]

CCC(C)(C)O
inactive: [1] | [4] | [5] | [17] | [8] | [9] | [10] | [11] | [12] | [13] | [14] | [15] | [16]

CC(C)(C#N)C(C)(C)C#N
inactive: [18] | [1] | [2] | [4] | [6] | [7] | [8] | [9] | [10] | [11] | [12] | [13] | [14]

CCNC(=O)NC(=O)/C(C#N)=N/OC
inactive: [1] | [2] | [4] | [5] | [7] | [17] | [10] | [11] | [12] | [13] | [14] | [15] | [16]

CC(C)(C)N(NC(=O)c1ccc(Cl)cc1)C(=O)c1ccccc1
inactive: [18] | [1] | [3] | [4] | [5] | [8] | [10] | [11] | [12] | [13] | [15] | [16]

CCCCC#N
inactive: [1] | [2] | [4] | [5] | [6] | [7] | [17] | [9] | [10] | [11] | [12] | [13] | [14] | [15] | [16]

COC(=O)Cc1ccccc1
inactive: [1] | [4] | [5] | [8] | [9] | [10] | [11] | [12] | [13] | [14]
